Assay results published in PubChem BioAssay (NCI).
The panel holds about 83,000 compounds, 20% with a hit somewhere; the sample as a whole holds those more often.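 Activity criterion: percent growth below 10, measured after cells in 96-well plates were exposed to a single compound concentration for 48 hours.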 A number with no mark means an inactive call. Calls of active or inactive are those of the source.

Key:
Assay in all cases: NCI-60 one-dose screen, 48 h (100 = growth as untreated, 0 = no growth, -100 = all killed)
Settings in all cases: 10 µM unless noted
[1] = tested on: DU-145 prostate
[2] = tested on: K-562 leukemia
[3] = tested on: MALME-3M melanoma
[4] = tested on: MDA-MB-231 breast
[5] = tested on: RXF 393 renal
[6] = tested on: SF-268 CNS
[7] = tested on: SF-295 CNS
[8] = tested on: SF-539 CNS
[9] = tested on: UACC-257 melanoma
[10] = tested on: M14 melanoma
[11] = tested on: HCT-15 colon
[12] = tested on: HT29 colon
[13] = tested on: SNB-75 CNS
[14] = tested on: SNB-19 CNS
[15] = tested on: U251 CNS
[16] = tested on: PC-3 prostate
[17] = tested on: SK-MEL-5 melanoma
[18] = tested on: LOX IMVI melanoma
[19] = tested on: SK-MEL-28 melanoma
[20] = tested on: UACC-62 melanoma

SMILES	growth [1]	growth [2]	growth [3]	growth [4]	growth [5]	growth [6]	growth [7]	growth [8]	growth [9]	growth [10]	growth [11]	growth [12]	growth [13] [%]	growth [14]	growth [15]	growth [16]	growth [17]	growth [18]	growth [19]	growth [20]
Cc1c(O)cc(-c2cnc(N/N=C\c3ccc(Cl)cc3)s2)c(O)c1C	100%	72.2%	107%	95.4%	81.3%	92.4%	99.9%	78.8%	91.2%	96.2%	85%	101%	94.2	97%	89.9%	66.4%	79.8%	62.2%	94.4%	–
O=C(Nc1ccccc1Cl)Oc1ccc(-c2ccccc2)cc1	120%	110%	122%	107%	109%	119%	114%	95.1%	111%	107%	104%	103%	84.2	98.4%	112%	99.8%	99.9%	106%	151%	–
N#Cc1c(N)nc2c(C#N)c(NC(=O)c3ccccc3)nn2c1-c1ccccc1	102%	73.1%	102%	84.3%	83.5%	86.2%	90%	94.2%	105%	87.3%	81.2%	99%	83	89.6%	106%	75.7%	78.4%	86.3%	103%	–
COC(=O)[C@]12CC[C@@H](C)[C@H](C)[C@@H]1C1=CC[C@@H]3[C@@]4(C)C(C=O)=C[C@@](C)(COC(=O)c5ccco5)[C@@H]4C(=O)C[C@@]3(C)[C@]1(C)CC2	42%	22.7%	-17% (active)	39.4%	47.6%	44.9%	34.4%	57.7%	-38.9% (active)	6.34% (active)	25.2%	29.9%	34.8	39.7%	33.9%	11.1%	-84.8% (active)	26.6%	24.9%	–
COc1ccc2cc(-c3cc(OC)c(OC)c(OC)c3)c(=O)oc2c1	101%	27.7%	65.1%	60.8%	84.9%	89.7%	71.4%	80.2%	54.9%	38.6%	50%	44.3%	65	80.3%	70.7%	69.2%	79.5%	73.5%	78.5%	–
C=C(C)[C@@H]1CC[C@]2(C(=O)NC3CCCCC3)CC[C@]3(C)[C@H](CC[C@@H]4[C@@]5(C)CCCNC(C)(C)[C@@H]5CC[C@]43C)[C@@H]12	59%	-8.4% (active)	-6.88% (active)	52.7%	56.6%	78.4%	96.9%	63.4%	-9.57% (active)	-52.3% (active)	-26.8% (active)	2.51% (active)	93.9	84.3%	14.9%	49.7%	6.77% (active)	-91.8% (active)	56.6%	–
S=C(Cc1ccc2c(c1)CCCC2)N1CCOCC1	104%	107%	85.6%	103%	115%	101%	104%	99.6%	91.5%	99.5%	101%	87.9%	95.1	102%	95.6%	97.8%	102%	93.2%	102%	–
O=C1Nc2ccccc2/C1=C/c1cn(C(=O)c2ccc(Cl)cc2)c2ccccc12	118%	85.7%	118%	77.7%	130%	99.9%	114%	99.4%	99.7%	102%	92.1%	110%	87.7	99.1%	99.4%	95.7%	97.7%	100%	93%	–
CCOC(=O)c1c(/C=C/C(=O)O)nc2ccccc2c1/C=C/c1ccccc1	14.2%	23.9%	51.4%	57.5%	11.3%	40.7%	73.6%	19.8%	49.6%	63%	23.9%	49.9%	15	61.1%	51.2%	53.5%	53.7%	28.1%	45.8%	–
O=C(N/N=C/C=C/c1ccc([N+](=O)[O-])o1)c1cc2ccccc2cc1O	-21.7% (active)	4.52% (active)	-68% (active)	-15.9% (active)	-63.2% (active)	-20.3% (active)	14.4%	-83.6% (active)	-56.3% (active)	-100% (active)	-12.3% (active)	-11.7% (active)	43.4	-34.4% (active)	-16% (active)	4.52% (active)	-100% (active)	-79.5% (active)	-66.5% (active)	-64.3% (active)
COCCN(C(=O)c1ccc(F)cc1F)c1c(N)n(Cc2ccccc2)c(=O)[nH]c1=O	120%	96.6%	120%	106%	101%	111%	108%	108%	106%	112%	98.8%	104%	105	106%	100%	97.4%	108%	99.3%	114%	–
CC/C=C\C[C@H](O)C/C=C1/C(=O)C=C[C@@H]1C/C=C\CCCCO	28.3%	6.44% (active)	34.7%	8.29% (active)	56.1%	78.3%	10.6%	14.5%	34%	16.4%	2.31% (active)	-39% (active)	76.1	55.8%	-33% (active)	0.486% (active)	10.5%	-68.9% (active)	16.7%	–
CC(=O)OC1CCC2(C)C(=CC3C4CCC(=O)C4(C)CCC32)C1 (stereo unspecified)	101%	95%	112%	98.2%	115%	96%	95.5%	99.1%	110%	98%	98.2%	99.7%	83.8	98.6%	98.5%	101%	105%	100%	102%	–
c1ccc2cc3nc4cc5ccccc5cc4nc3cc2c1	110%	95.1%	134%	86.6%	137%	97.7%	134%	108%	98.2%	101%	96.9%	103%	89.3	97.2%	101%	85%	102%	86.1%	96.9%	–
Cc1ccc(-c2c(-c3ccccc3)c(=O)oc3ccc(C)cc23)cc1	116%	76%	92.9%	91%	107%	91.8%	104%	109%	86.8%	102%	52.1%	101%	86.3	94.8%	83.1%	56.4%	90.9%	96.2%	110%	76.1%
COc1ccc2nc(NNC(=O)c3cnccn3)c3cccn3c2c1	1.09% (active)	4.97% (active)	-6.33% (active)	5.83% (active)	41.2%	9.31% (active)	2.1% (active)	-19.7% (active)	-8.01% (active)	-37.5% (active)	-19.5% (active)	10%	25.3	6.9% (active)	0.414% (active)	16.5%	0.958% (active)	-36.3% (active)	11.7%	–
